Records with an inconclusive call do not appear. The source made the active and inactive calls. How the source made its calls, unless noted: active means hit-call score of the fitted dose curve at least 0.9, where 1 is the maximum; inconclusive means response in the unintended direction; inactive means score below 0.9.
Tests used:
[1] = Tanguay_ZF_120hpf_SWIM_legacy: (Legacy) Oregon State University Tanguay Lab 120 Hour Post-fertilization zebrafish Assay for Swim Bladder Malformation (AID 2283654);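 further: swim bladder malformation in each larva scored yes or no under brightfield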
Outline: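 Static waterborne exposure of single dechorionated Tropical 5D zebrafish embryos, 6–120 hpf, 28C, 0.64% DMSO final. Read-out: swim bladder malformation, present/absent, relative to DMSO negative control; trimethyltin chloride 5uM served as positive control.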

[2] = Tanguay_ZF_120hpf_TRUN_legacy: (Legacy) Oregon State University Tanguay Lab 120 Hour Post-fertilization zebrafish Assay for Truncated Body (AID 2283655)
Outline: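 Binary presence/absence of truncated body is recorded at 120 hpf by brightfield, with non-mortality endpoints skipped after death. Exposure is static from 6 hpf in sealed dark plates at 28C, using dechorionated wild-type zebrafish, 0.64% DMSO.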

[3] = Tanguay_ZF_120hpf_NC_legacy: (Legacy) Oregon State University Tanguay Lab 120 Hour Post-fertilization zebrafish Assay for Notochord and Tail Malformation (AID 2283656)
Outline: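 Binary notochord-distortion calls, made by brightfield inspection, form the read-out; activity is fitted in the positive direction against DMSO. Exposure ran statically from 6 to 120 hpf at 28C with 0.64% DMSO.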

[4] = tested on: Thyroperoxidase (TPO), gene 54314; experiment: CCTE_Simmons_AUR_rTPO: CCTE's Amplex UltraRed Assay for Thyroperoxidase (TPO) Inhibition, Simmons Lab (AID 2283662);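 on AC50: potency for loss of signal meaning inhibition of peroxidase activity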
Outline: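 Rat thyroid microsomal TPO + 25 uM AUR in 200 mM K phosphate; cpd 5 nM–87.5 uM [final], 8 conc, 0.5% DMSO; 300 uM H2O2 starts rxn; 37C dark 30 min; endpoint FI 544/590 nm; n=3.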

[5] = CCTE_Simmons_CellTiterGLO_HEK293T: Viability Assessment in CCTE's Assays for Thyroperoxidase (TPO) Inhibition, Simmons Lab (AID 2283665);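 on AC50: cells exposed to compound for 24 h before readout; actives reduce ATP signal below DMSO vehicle meaning cytotoxicity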
Outline: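 Luminescent ATP readout (CellTiter-Glo, 20 min at room temperature) after 24 hr exposure of HEK293T cells to 5 nM–87.5 uM final compound; signal loss relative to DMSO vehicle indicated cytotoxicity; dichlone titrated as positive control.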

[6] = CCTE_Padilla_ZF_144hpf_TERATOSCORE: (Legacy) CCTE's 144 Hour Post-fertilization zebrafish Assay Teratoscore, Padilla Lab (AID 2283679; active means hit-call score of the fitted dose curve at least 0.9, where 1 is the maximum; inactive means score below 0.9;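 on AC50: zebrafish embryos with chorions exposed by immersion from 6-8 hpf to 5 dpf with daily renewal; teratogenicity score from eye scoring of death hatching and malformations at 144 hpf; higher score means more developmental defects relative to DMSO baseline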)
Outline: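 Larvae scored by eye at 144 hpf for death, hatching and malformations after a day in clean Hanks'. Before that, daily-renewed exposure at 80 uM (0.4% DMSO, 26C) from roughly 6-8 hpf through 5 dpf, 4 embryos per chemical.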

[7] = STM_H9_OrnithineISnorm_perc: Stemina devTOX quickPredict H9 human embryonic stem cell (hESC)-based Assay for Ornithine (ORN) Metabolite Biomarker, Normalized (AID 2283712; active means hit-call score of the fitted dose curve at least 0.9, where 1 is the maximum; inactive means score below 0.9;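 further: ornithine released into spent medium during last day measured by mass spectrometry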)
Outline: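 UPLC-HRMS readout: endogenous ornithine EIC area / 13C-ORN internal standard, then % of 0.1% DMSO median. H9 hESCs (pluripotent), 72h exposure, re-dosed with fresh media q24h; last 24-h spent media, deproteinized in 40% acetonitrile.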

[8] = STM_H9_CystineISnorm_perc: Stemina devTOX quickPredict H9 human embryonic stem cell (hESC)-based Assay for Cystine (CYSS) Metabolite Biomarker, Normalized (AID 2283713; active means hit-call score of the fitted dose curve at least 0.9, where 1 is the maximum; inactive means score below 0.9)
Outline: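 UPLC-HRMS read-out: endogenous cystine peak area in spent medium, normalized to isotope-labeled internal standard and to median of 0.1% DMSO controls. Pluripotent H9 cells, 72h exposure, daily medium/compound replenishment; medium from last 24h sampled.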

[9] = Tanguay_ZF_120hpf_TR_legacy: (Legacy) Oregon State University Tanguay Lab 120 Hour Post-fertilization zebrafish Assay for Touch Response (AID 2283667)
Outline: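 Readout is presence or absence of touch response in 120 hpf zebrafish larvae, assessed by brightfield observation after continuous static exposure at 28C. Final vehicle was 0.64% (vol/vol) DMSO.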

[10] = Tanguay_ZF_120hpf_ActivityScore_legacy: (Legacy) Oregon State University Tanguay Lab 120 Hour Post-fertilization zebrafish Assay Score for Activity (AID 2283742);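 on AC50: dechorionated Tropical 5D wild-type zebrafish embryos held singly per well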
Outline: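 In this whole-embryo screen, dechorionated zebrafish were exposed from 6 hpf until 120 hpf at 28C under a 0.64% DMSO vehicle. Developmental malformations and death were recorded by brightfield microscopy as binary endpoints.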

[11] = tested on: Thyroperoxidase (TPO), gene 445522; experiment: CCTE_Simmons_GUA_TPO: CCTE's Guaiacol Assay for Thyroperoxidase (TPO) Inhibition, Simmons Lab (AID 2283750)
Outline: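 Porcine thyroid microsomes (25 ug) in 200mM potassium phosphate, preincubated 30 s at 37C with compound (8 concentrations, 5 nM–87.5 uM) and 35mM guaiacol; 1mM H2O2 starts reaction. Absorbance change at 450nm over first 80 s; loss of signal versus DMSO, three replicates.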

[12] = STM_H9_OrnCyssISnorm_ratio: Stemina devTOX quickPredict H9 human embryonic stem cell (hESC)-based Assay for Ornithine (ORN):Cystine (CYSS) Ratio (AID 2283714)
Outline: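 H9 hESC, 72h, q24h re-dose; last-day media → acetonitrile deproteinization → UPLC-HRMS. ORN:CYSS ratio from isotope-normalized EIC areas, vs 0.1% DMSO; MTX references on each plate.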

[13] = CEETOX_H295R_MTT_cell_viability: Viability Assessment in the CeeTox HT-H295R MTT Assay (AID 2283718; active means hit-call score of the fitted dose curve at least 0.9, where 1 is the maximum; inactive means score below 0.9)
Outline: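 H295R cells prestimulated 48 h with 10 uM forskolin, then exposed 48 h to test chemical (0.1% DMSO final). Viability by MTT (0.5 mg/ml, 4 h, 37 C), absorbance 570/650 nm; percent change versus DMSO, bidirectional fit.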

[14] = read-out: solute carrier (SLC10A1), SLC10A1 (gene 6554); experiment: LTEA_HepaRG_SLC10A1: Life Technologies and Expression Analysis (LTEA) Assay for solute carrier (SLC10A1) using HepaRG (AID 2283657; active means hit-call score of the fitted dose curve at least 0.9, where 1 is the maximum; inactive means score below 0.9); conditions: mRNA level, 48 h; actives raise or lower the signal
Outline: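 Cryopreserved HepaRG cells are thawed, plated and cultured 48 h; medium is then switched to serum-free induction medium and chemicals added (8 points, max 100 uM, 0.5% DMSO). After 48 h, RNA is isolated and SLC10A1 quantified by qRT-PCR.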

[15] = read-out: matrix metalloproteinase-1 (MMP1), MMP1 (gene 4312); experiment: LTEA_HepaRG_MMP1: Life Technologies and Expression Analysis (LTEA) Assay for matrix metalloproteinase-1 (MMP1) using HepaRG (AID 2283658; active means hit-call score of the fitted dose curve at least 0.9, where 1 is the maximum; inactive means score below 0.9); conditions: mRNA level, 48 h; actives raise or lower the signal
Outline: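 qRT-PCR (TaqMan, Fluidigm arrays) of MMP1 transcript, normalized against three housekeeping genes and fitted in both directions relative to 0.5% DMSO vehicle. Human HepaRG cultures received duplicate 48 h exposures across 8 points, highest 100 uM with half-log steps.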

[16] = read-out: Cytochrome P450 (CYP24A1_1), CYP24A1 (gene 1591); experiment: LTEA_HepaRG_CYP24A1_1: Life Technologies and Expression Analysis (LTEA) Assay for Cytochrome P450 (CYP24A1_1) using HepaRG (AID 2283671; active means hit-call score of the fitted dose curve at least 0.9, where 1 is the maximum; inactive means score below 0.9); conditions: mRNA level, 48 h; actives raise or lower the signal
Outline: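 Cultures of human HepaRG were treated in duplicate for 48 h (0.5% DMSO vehicle, highest dose 100 uM). CYP24A1 mRNA by qRT-PCR, normalized to ACTB, GAPDH, POLR2A.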

[17] = ArunA_Migration_hNP: ArunA Biomedical's Oris Neuroprogenitor (hNP) Cell Migration Assay (AID 2283754)
Outline: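 Readout is calcein-AM fluorescence (ex494/em517) of cells migrating into the detection zone, relative to DMSO. hNP1 cells (H9-derived) grown on Matrigel behind stoppers 16 h, then stoppers pulled and chemical applied 72 h; cytochalasin D as control.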

[18] = ArunA_Migration_hNC: ArunA Biomedical's Oris Neural Crest (hNC) Cell Migration Assay (AID 2283755)
Outline: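 Calcein-AM fluorescence (ex494 nm/em 517 nm) in the stopper-defined detection zone quantifies migration of hNC cells after 72 h chemical exposure; 60,000 cells/well plated on Matrigel with LIF and bFGF, 16 h pre-incubation. DMSO baseline.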

[19] = ArunA_CellTiter_hNC: Viability Assessment in the ArunA Biomedical's Oris Neural Crest (hNC) Cell Migration Assay (AID 2283752)
Outline: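 hNC cells (H9 ESC-derived), 60,000/well, Matrigel, LIF + bFGF medium; 16 h 37C attachment; 72 h compound in test medium; CellTiter Aqueous One read-out; loss-of-signal vs DMSO baseline.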

[20] = ArunA_CellTiter_hNP: Viability Assessment in the ArunA Biomedical's Oris Neural Crest (hNC) Cell Migration Assay (AID 2283753)
Outline: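 Viability read with CellTiter 96 Aqueous One after 72 h chemical exposure of human hNP1 neuroprogenitors, which were plated on Matrigel in LIF/bFGF medium 16 h beforehand. Endpoint fitted in positive direction relative to DMSO.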

Measured: AC50

CC1=C(/C=C/C(C)=C/C=C/C(C)=C/CO)C(C)(C)CCC1
inactive: [1] | [2] | [3] | [7] | [8]
active: [4] 28.6 µM | [5] 12 µM | [6] 28.2 µM

NS(=O)(=O)c1cc2c(cc1Cl)NCNS2(=O)=O
inactive: [1] | [2] | [3]

Cc1cccc(C)c1O
active: [4] 23.4 µM
inactive: [1] | [2] | [3] | [5] | [9] | [10] | [11]

C=CCOC(=O)c1ccccc1C(=O)OCC=C
active: [1] 46.4 µM | [6] 16.6 µM | [8] 53.5 µM | [12] 41.3 µM | [10] 37.4 µM
inactive: [2] | [3] | [9] | [13]

CN1CCCC1=O
inactive: [1] | [2] | [3] | [14] | [15] | [5] | [9] | [16] | [10]

CCCc1cc(=O)[nH]c(=S)[nH]1
active: [4] 0.285 µM
not listed: [6] | [11] | [13] | [14] | [15] | [16] | [19] | [20]
inactive: all other assays above

CCCCCCCCCCC
inactive: [1] | [2] | [3] | [14] | [15] | [9] | [16]

O=C(O)Cc1ccccc1Nc1c(Cl)cccc1Cl
inactive: [1] | [2] | [3] | [9] | [7] | [8] | [12]
active: [6] 4.79 µM | [10] 35 µM

Cc1cc(=O)[nH]c(=S)[nH]1
active: [4] 0.593 µM | [11] 7.71 µM
inactive: [1] | [2] | [3] | [5] | [9]

CCCCC(CC)COC(=O)CC(C(=O)OCC(CC)CCCC)S(=O)(=O)O (stereo unspecified)
active: [4] 43.8 µM | [5] 15.8 µM | [20] 7.54 µM | [17] 77.9 µM | [18] 28.7 µM
not listed: [6] | [11] | [13] | [14] | [15] | [16]
inactive: all other assays above

C[Si]1(C)O[Si](C)(C)O[Si](C)(C)O[Si](C)(C)O1
inactive: [1] | [2] | [3] | [9]

COCCOCCOC
inactive: [1] | [2] | [3] | [9] | [6] | [7] | [8] | [12] | [10]

Cc1c(C(=O)O)c(O)cc2c1C(=O)c1c(O)c([C@@H]3O[C@H](CO)[C@@H](O)[C@H](O)[C@H]3O)c(O)c(O)c1C2=O
inactive: [1] | [2] | [3] | [9] | [6] | [7] | [8] | [12] | [13]
active: [4] 2.65 µM | [5] 12.6 µM

Nc1ccc(S(=O)(=O)c2ccc(N)cc2)cc1
active: [4] 6.89 µM
inactive: [1] | [2] | [3] | [5] | [9]

CN[C@H]1CC[C@@H](c2ccc(Cl)c(Cl)c2)c2ccc(S(N)(=O)=O)cc21
active: [5] 9.23 µM | [6] 61.9 µM
inactive: [1] | [2] | [3] | [4] | [9]

O=C(O)CCCCC(=O)O
inactive: [1] | [2] | [3] | [9]

COc1cc(-c2nc(NC(=O)c3cc4cc(C)cc(C)c4n3CC(=O)O)sc2CCC2CCCCC2)c(OC)cc1Cl
inactive: [1] | [2] | [3] | [9]

COC(=O)c1ccc(O)cc1
active: [7] 0.091 µM
not listed: [4] | [5] | [11] | [14] | [15] | [16] | [20]
inactive: all other assays above

Cc1ccc(C)c(C)c1
inactive: [1] | [2] | [3] | [14] | [15] | [9] | [16]

Cc1ccc(C)c(O)c1C
active: [4] 10.5 µM
inactive: [1] | [2] | [3] | [5] | [9] | [11]

Cc1cc(NC(=O)C(=O)O)cc(C)c1Oc1ccc(O)c2c1CCC2
active: [4] 5.07 µM | [6] 0.657 µM
not listed: [10] | [11] | [12] | [14] | [15] | [16] | [20]
inactive: all other assays above

Cc1ccc(N(C)C)cc1
active: [4] 11.3 µM | [11] 95.1 µM
inactive: [1] | [2] | [3] | [5]

CN1CCN(Cc2cc(-c3ccc4[nH]c(=O)oc4c3)co2)[C@@H](c2ccc(F)cc2)C1
active: [2] 16.2 µM | [6] 18.6 µM | [8] 5 µM | [12] 5 µM
inactive: [1] | [3] | [9] | [7] | [13]

Source: PubChem BioAssay (EPA / NIEHS)
